# Data reported in publication PMC5540273 (PLoS ONE, 2017).
# Like-named read-outs stand apart in the source and are kept apart here.
# Assays:
# Conditions in all cases: n = 1
# TTK = tested on: TTK
# TXK = tested on: TXK
# [1] = tested on: TYK2(JH1domain-catalytic)
# [2] = tested on: TYK2(JH2domain-pseudokinase)
# TYRO3 = tested on: TYRO3
# ULK1 = tested on: ULK1
# ULK2 = tested on: ULK2
# ULK3 = tested on: ULK3
# VEGFR2 = tested on: T1, VEGFR2
# T1 construct: gene KDR
# VPS34 = tested on: T2, VPS34
# T2 construct: gene PIK3C3
# VRK2 = tested on: VRK2
# WEE1 = tested on: WEE1
# WEE2 = tested on: WEE2
# WNK1 = tested on: WNK1
# WNK2 = tested on: WNK2
# WNK3 = tested on: WNK3
# WNK4 = tested on: WNK4
# YANK1 = tested on: T3, YANK1
# T3 construct: gene STK32A
# YANK2 = tested on: T4, YANK2
# T4 construct: gene STK32B
# YANK3 = tested on: T5, YANK3
# T5 construct: gene STK32C
# [3] = concentration: 1 μM, replicates: in singlicate
# 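Further: KINOMEscan kinase panel screen.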
smiles,measurement,setting,value
Cc1ccc(NC(=O)Nc2cccc(Cl)c2)cc1-c1ccc(C(=O)Nc2ccncc2)cc1 [GSK1398468],%Inh,TTK; [3],0%
same,%Inh,TXK; [3],0%
same,%Inh,[1]; [3],0%
same,%Inh,[2]; [3],26%
same,%Inh,TYRO3; [3],0%
same,%Inh,ULK1; [3],11%
same,%Inh,ULK2; [3],0%
same,%Inh,ULK3; [3],5%
same,%Inh,VEGFR2; [3],16%
same,%Inh,VPS34; [3],0%
same,%Inh,VRK2; [3],0%
same,%Inh,WEE1; [3],2%
same,%Inh,WEE2; [3],21%
same,%Inh,WNK1; [3],7%
same,%Inh,WNK2; [3],0%
same,%Inh,WNK3; [3],18%
same,%Inh,WNK4; [3],24%
same,%Inh,YANK1; [3],10%
same,%Inh,YANK2; [3],0%
same,%Inh,YANK3; [3],0%
Cc1cccc(-c2nc(Nc3cccc(C(N)=O)c3)c3ccccc3n2)n1 [GW876019],%Inh,TTK; [3],0%
same,%Inh,TXK; [3],0%
same,%Inh,[1]; [3],19%
same,%Inh,[2]; [3],25%
same,%Inh,TYRO3; [3],9%
same,%Inh,ULK1; [3],0%
same,%Inh,ULK2; [3],0%
same,%Inh,ULK3; [3],0%
same,%Inh,VEGFR2; [3],0%
same,%Inh,VPS34; [3],4%
same,%Inh,VRK2; [3],0%
same,%Inh,WEE1; [3],5%
same,%Inh,WEE2; [3],9%
same,%Inh,WNK1; [3],0%
same,%Inh,WNK2; [3],0%
same,%Inh,WNK3; [3],0%
same,%Inh,WNK4; [3],0%
same,%Inh,YANK1; [3],0%
same,%Inh,YANK2; [3],0%
same,%Inh,YANK3; [3],0%
Fc1cc(Cl)ccc1Nc1ccnc2cc(I)ccc12 [GW551191],%Inh,TTK; [3],0%
same,%Inh,TXK; [3],28%
same,%Inh,[1]; [3],13%
same,%Inh,[2]; [3],16%
same,%Inh,TYRO3; [3],18%
same,%Inh,ULK1; [3],3%
same,%Inh,ULK2; [3],0%
same,%Inh,ULK3; [3],0%
same,%Inh,VEGFR2; [3],6%
same,%Inh,VPS34; [3],2%
same,%Inh,VRK2; [3],0%
same,%Inh,WEE1; [3],8%
same,%Inh,WEE2; [3],0%
same,%Inh,WNK1; [3],3%
same,%Inh,WNK2; [3],11%
same,%Inh,WNK3; [3],29%
same,%Inh,WNK4; [3],16%
same,%Inh,YANK1; [3],16%
same,%Inh,YANK2; [3],11%
same,%Inh,YANK3; [3],20%
COc1ccccc1-c1ccc2c(NC(=O)C3CC3)n[nH]c2n1 [SB-711239],%Inh,TTK; [3],21%
same,%Inh,TXK; [3],0%
same,%Inh,[1]; [3],0%
same,%Inh,[2]; [3],18%
same,%Inh,TYRO3; [3],0%
same,%Inh,ULK1; [3],63%
same,%Inh,ULK2; [3],0%
same,%Inh,ULK3; [3],100%
same,%Inh,VEGFR2; [3],0%
same,%Inh,VPS34; [3],15%
same,%Inh,VRK2; [3],21%
same,%Inh,WEE1; [3],8%
same,%Inh,WEE2; [3],5%
same,%Inh,WNK1; [3],7%
same,%Inh,WNK2; [3],0%
same,%Inh,WNK3; [3],37%
same,%Inh,WNK4; [3],0%
same,%Inh,YANK1; [3],15%
same,%Inh,YANK2; [3],0%
same,%Inh,YANK3; [3],20%
COc1ccc2nc(-c3cccc(C)n3)nc(Nc3ccncc3)c2c1 [GSK204919],%Inh,TTK; [3],0%
same,%Inh,TXK; [3],9%
same,%Inh,[1]; [3],10%
same,%Inh,[2]; [3],82%
same,%Inh,TYRO3; [3],4%
same,%Inh,ULK1; [3],4%
same,%Inh,ULK2; [3],0%
same,%Inh,ULK3; [3],2%
same,%Inh,VEGFR2; [3],0%
same,%Inh,VPS34; [3],0%
same,%Inh,VRK2; [3],33%
same,%Inh,WEE1; [3],0%
same,%Inh,WEE2; [3],2%
same,%Inh,WNK1; [3],5%
same,%Inh,WNK2; [3],3%
same,%Inh,WNK3; [3],8%
same,%Inh,WNK4; [3],9%
same,%Inh,YANK1; [3],19%
same,%Inh,YANK2; [3],2%
same,%Inh,YANK3; [3],18%
Cl.Oc1ccc(-c2nc(-c3ccccc3)[nH]c2-c2ccncc2)cc1 [SB-428218],%Inh,TTK; [3],0%
same,%Inh,TXK; [3],8%
same,%Inh,[1]; [3],100%
same,%Inh,[2]; [3],67%
same,%Inh,TYRO3; [3],0%
same,%Inh,ULK1; [3],8%
same,%Inh,ULK2; [3],0%
same,%Inh,ULK3; [3],6%
same,%Inh,VEGFR2; [3],0%
same,%Inh,VPS34; [3],0%
same,%Inh,VRK2; [3],64%
same,%Inh,WEE1; [3],64%
same,%Inh,WEE2; [3],8%
same,%Inh,WNK1; [3],0%
same,%Inh,WNK2; [3],0%
same,%Inh,WNK3; [3],0%
same,%Inh,WNK4; [3],60%
same,%Inh,YANK1; [3],8%
same,%Inh,YANK2; [3],0%
same,%Inh,YANK3; [3],21%
COc1cc(Nc2nccc(N3CCC(NC(=O)Nc4cc(C)ccc4C)C3)n2)cc(OC)c1OC (centres unmarked) [GSK1379762],%Inh,TTK; [3],16%
same,%Inh,TXK; [3],13%
same,%Inh,[1]; [3],39%
same,%Inh,[2]; [3],3%
same,%Inh,TYRO3; [3],0%
same,%Inh,ULK1; [3],19%
same,%Inh,ULK2; [3],4%
same,%Inh,ULK3; [3],92.4%
same,%Inh,VEGFR2; [3],0%
same,%Inh,VPS34; [3],0%
same,%Inh,VRK2; [3],0%
same,%Inh,WEE1; [3],32%
same,%Inh,WEE2; [3],9%
same,%Inh,WNK1; [3],1%
same,%Inh,WNK2; [3],0%
same,%Inh,WNK3; [3],8%
same,%Inh,WNK4; [3],25%
same,%Inh,YANK1; [3],8%
same,%Inh,YANK2; [3],0%
same,%Inh,YANK3; [3],10%
CC1=C(C(=O)Nc2cc3cn[nH]c3cc2F)C(c2ccc(C(F)(F)F)cc2)CC(=O)N1 (centres unmarked) [GSK429286],%Inh,TTK; [3],25%
same,%Inh,TXK; [3],21%
same,%Inh,[1]; [3],14%
same,%Inh,[2]; [3],3%
same,%Inh,TYRO3; [3],12%
same,%Inh,ULK1; [3],0%
same,%Inh,ULK2; [3],0%
same,%Inh,ULK3; [3],34%
same,%Inh,VEGFR2; [3],0%
same,%Inh,VPS34; [3],0%
same,%Inh,VRK2; [3],0%
same,%Inh,WEE1; [3],12%
same,%Inh,WEE2; [3],20%
same,%Inh,WNK1; [3],20%
same,%Inh,WNK2; [3],61%
same,%Inh,WNK3; [3],3%
same,%Inh,WNK4; [3],0%
same,%Inh,YANK1; [3],8%
same,%Inh,YANK2; [3],0%
same,%Inh,YANK3; [3],24%
CS(=O)(=O)c1ccc(-c2c(-c3ncn[nH]3)sc(N3CCOCC3)c2C#N)cc1,%Inh,TTK; [3],21%
same,%Inh,TXK; [3],0%
same,%Inh,[1]; [3],0%
same,%Inh,[2]; [3],0%
same,%Inh,TYRO3; [3],0%
same,%Inh,ULK1; [3],3%
same,%Inh,ULK2; [3],36%
same,%Inh,ULK3; [3],7%
same,%Inh,VEGFR2; [3],8%
same,%Inh,VPS34; [3],86%
same,%Inh,VRK2; [3],0%
same,%Inh,WEE1; [3],0%
same,%Inh,WEE2; [3],10%
same,%Inh,WNK1; [3],0%
same,%Inh,WNK2; [3],11%
same,%Inh,WNK3; [3],0%
same,%Inh,WNK4; [3],0%
same,%Inh,YANK1; [3],27%
same,%Inh,YANK2; [3],0%
same,%Inh,YANK3; [3],16%
Cc1ccc(NC(=O)Nc2cccc(C(F)(F)F)c2)cc1 [GSK955403],%Inh,TTK; 1 µM,19%
same,%Inh,TXK; 1 µM,38%
same,%Inh,[1]; 1 µM,24%
same,%Inh,[2]; 1 µM,0%
same,%Inh,TYRO3; 1 µM,16%
same,%Inh,ULK1; 1 µM,0%
same,%Inh,ULK2; 1 µM,6%
same,%Inh,ULK3; 1 µM,0%
same,%Inh,VEGFR2; 1 µM,0%
same,%Inh,VPS34; 1 µM,0%
same,%Inh,VRK2; 1 µM,0%
same,%Inh,WEE1; 1 µM,3%
same,%Inh,WEE2; 1 µM,0%
same,%Inh,WNK1; 1 µM,0%
same,%Inh,WNK2; 1 µM,0%
same,%Inh,WNK3; 1 µM,0%
same,%Inh,WNK4; 1 µM,0%
same,%Inh,YANK1; 1 µM,0%
same,%Inh,YANK2; 1 µM,0%
same,%Inh,YANK3; 1 µM,0%
